The target in one experiment is BBS5. The experiment in a line: pooled miR-30 sensor sort-seq; sequence = guide strand. To be noted: shRNA.
Turning to AACATATCCACCACTCTGCTGA, the sensor-assay potency score (higher = more potent) is -0.129.
Consider TATCATATACATGTTCTTGTGG, for which the sensor-assay potency score (higher = more potent) is -0.0827.
The same measure, in the same setting: the same measure for TTAGTATATAGAGAGCTTCAGT: -0.624; for TTTTATCATATACATGTTCTTG: -0.69; for TTTCCTTAACTGATTCTTGTAG: -0.239.
The same measure, in the same setting: the same measure for TAAATATAAATTCAAAACGAGT: -1.56; for TTAGAGTTAGCAGTCCTTGTTG: -0.252; for TTGAATTTGTTCGACTGTCAGA: -0.412.
As to TTTATCATATACATGTTCTTGT, the sensor-assay potency score (higher = more potent) amounted to 0.705.
The same measure, in the same setting: the same measure for TTCGACTGTCAGAGCTTCGAGC: -0.723; for TTCTACATCATCTTGAATTTGT: -0.245.
On the same count and under the same terms, the same measure for AAATTTTGAATCTCTAATCTTT: -0.135.

In another experiment the target is BCAR3. The description is as above. Conditions: shRNA.
Turning to TTGAGGAACGGCACCTTGCAGG, the sensor-assay potency score (higher = more potent) is -0.594.
The sequence TTGGTGAACAGTTCTTTTGCAC had a sensor-assay potency score (higher = more potent) of 0.174.
Same read-out and setting: the figure for TAGGAAGTCACCATCTCGCTGC is 0.641.
Same read-out and setting: the same measure for TTTTCTAACCTTGTGATCTGTG: -0.0388.
TTGACTTGTGCACCTTTGCTGC registered a sensor-assay potency score (higher = more potent) of -0.561.
Still for that read-out and setting: the figure for TCTGATTGACTTGTGCACCTTT is 0.95.
On to TAACCTTGTGATCTGTGGCATT, for which the sensor-assay potency score (higher = more potent) is -0.946.
Still for that read-out and setting: the same measure for TTGCACGTTTCAACATTGCTGT: -0.296.
As for TTGAGGGACAAGGCTCTTCTGT, the sensor-assay potency score (higher = more potent) is -0.76.
The sequence TCGCATTTGAAATTCAGTCTTG showed a sensor-assay potency score (higher = more potent) of -0.471.
The sequence TTGAATTTCTCATATCTCTCTG gave a sensor-assay potency score (higher = more potent) of 0.778.
The same measure, in the same setting: the same measure for TGAATTTCTCATATCTCTCTGT: 0.413.

The target of another experiment is BCL11A. The experiment is described as above. To be noted: shRNA.
Turning to TGAAATTTGAACGTCTTGCCGC, the sensor-assay potency score (higher = more potent) came out at 0.0443.
TACTATATAATCTTAAACCTTT gave a sensor-assay potency score (higher = more potent) of -0.147.
Sequence TTAATTGTCCTATCTGAGCAGG had a sensor-assay potency score (higher = more potent) of -0.599.
Sequence TTGACAACCAAGTAGATCTGGA returned a sensor-assay potency score (higher = more potent) of 0.0039.
The same measure, in the same setting: the same measure for TTCACATTTGTAAACGTCCTTC: -0.693; for TAAAAGACAACATAGAATGTAT: 0.0879; for TTGCACTATATTATCCTGCCAA: -0.344.
Same read-out and setting: the same measure for ATAACAAGTAGAAAGAACCATC: -0.773; for TTATTTTATACTCAACCTCTGT: -0.873; for TAGCATAGGAATCAACATGAGT: -0.704.
Same read-out and setting: the same measure for TAAACAATCGTCATCCTCTGGC: -0.0288; for TATCATTTGATTGTCCACTTGA: 0.591.

These data come from the OligoGym collection.
Further: reference of the scale not given here.
